Bioassay records as filed in PubChem.
A selection: hits, their analogues and other compounds. The true share with any hit is near 2.7%.
14-3-3 Bad PPI: disrupts binding of bovine 14-3-3 zeta to phospho-Bad peptide; TR-FRET 14-3-3zeta/Dy647-pBad peptide displacement, 1 h; 0.71% of 220,000 active; inhibition, % at 21.7 µM; P63103;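 active means inhibition above about 70%, limit read from the data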;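 further: 0% = full 14-3-3 plus peptide FRET controls and 100% = background without 14-3-3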
Mcl1 Noxa PPI: disrupts binding of human Mcl-1 to Noxa peptide. TR-FRET Mcl-1/Noxa peptide binding, 2 h. AID 1022. inhibition, % at 21.7 µM. Q07820. 1.5% of 220,000 active;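 active means compounds that cut the protein-peptide binding signal by more than 50% relative to plate controls in a single-dose test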;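 further: His-tagged Mcl-1 with rhodamine Noxa BH3 peptide and terbium anti-His antibody; 0% = Mcl-1 plus Noxa peptide wells and 100% = peptide-only wells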
Target sequence (Q07820 whole entry, looked up): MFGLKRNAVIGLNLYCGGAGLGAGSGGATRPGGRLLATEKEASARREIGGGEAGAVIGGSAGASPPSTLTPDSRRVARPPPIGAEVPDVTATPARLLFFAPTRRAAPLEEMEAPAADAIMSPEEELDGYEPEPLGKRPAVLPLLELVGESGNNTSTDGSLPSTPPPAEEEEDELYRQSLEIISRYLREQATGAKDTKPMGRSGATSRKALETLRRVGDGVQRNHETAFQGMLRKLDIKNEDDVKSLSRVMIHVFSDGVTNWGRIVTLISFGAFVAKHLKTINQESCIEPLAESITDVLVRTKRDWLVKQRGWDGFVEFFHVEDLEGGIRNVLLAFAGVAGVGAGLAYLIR
Mcl1 Bid PPI: disrupts binding of human Mcl-1 to Bid peptide. Q07820. TR-FRET Mcl-1/Bid-Dy647 peptide binding, 1536-well. inhibition, % at 21.7 µM. 0.97% of 220,000 active;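 active means compounds that cut the binding signal by more than half at the single screening dose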;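 further: His-tagged Mcl-1 with europium anti-His antibody binding Bid BH3 peptide; 0% = Mcl-1 plus peptide wells and 100% = peptide-only wells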
Bim-Mcl-1: human Bim-Mcl-1 interaction inhibition. Q07820. Bead-based flow cytometry, Bim peptide-Mcl-1 binding. inhibition, % at 10 µM. 0.1% of 190,000 active. AID 1009; in the data active means inhibition above about 40%;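 further: 0% = no compound tracer wells and 100% = peptide blocker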
eIF4E 4G PPI: inhibitors of eIF4E and eIF4G interaction in translation initiation | P63073+Q04637 | inhibition, % at 21.7 µM | 0.37% of 220,000 active | TR-FRET eIF4E-eIF4GI(517-606) binding, 2 h;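 active means inhibition above about 30%, limit read from the data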;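 further: 0% = full FRET control wells and 100% = background wells lacking eIF4GI fragment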
Pf gametocyte: P. falciparum stage V gametocyte viability inhibition; P. falciparum stage V gametocytes, ATP luminescence, 24 h; inhibition, % at 10.9 µM; 0.065% of 150,000 active;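 active means inhibition above the mean plus 3 SD of compounds within the control limits, set per campaign, cut at about 38% in these data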;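 further: 0% = DMSO wells and 100% = medium only without gametocytes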
* = called active by the depositor; · = not tested or not shown; [ ] = another dose, or the depositor's remark.

SMILES | 14-3-3 Bad PPI | Mcl1 Noxa PPI | Mcl1 Bid PPI | Bim-Mcl-1 | eIF4E 4G PPI | Pf gametocyte
O=C(Nc1cccnc1)c1cc2c(ccc3ccccc32)o1 | 76.7* | 36.0 | 25.8 | 0.0 | 75.7* | ·
COCCNC(=O)CNC(=S)N(CCCN1CCOCC1)Cc1cccs1 | -5.9 | 12.2 | -24.2 | -1.0 | -2.2 | -13.0
COc1ccc(CCNC(=O)CN2C(=O)C3(OCCCO3)c3ccccc32)cc1OC | -7.2 | 5.2 | 2.8 | -3.0 | -2.5 | ·
CC1CN(Cc2ccccc2)c2nc3c(c(=O)[nH]c(=O)n3C)n2C1 (configuration not stated) | 2.4 | -13.6 | -35.3 | · | 83.3* | 3.5
C1=CC2CC1CC2CN1CCN(Cc2ccccc2)CC1 (configuration not stated) | 45.9 | -6.2 | 61.3* | 5.0 | -0.2 | ·
C=CCN1C(=O)CSC1=Nc1ccc(C(=O)O)cc1 | · | · | · | · | · | 2.0
COc1cc(OC)c(OC)cc1CN1CCc2ccccc2C1 | 22.7 | 8.0 | 55.1* | 6.0 | -0.3 | 8.8
CCOc1ccc(C(=O)Nc2cc(-c3nc4ccccc4[nH]3)ccc2C)cc1[N+](=O)[O-] | 75.4* | 3.1 | -5.3 | -2.0 | 5.2 | -21.1
Cc1ccc(-n2c(N)c(C(N)=O)sc2=S)cc1 | 30.3 | 5.3 | -18.5 | -5.0 | 33.5*[fluorescence artefact?] | -21.1
CCN(Cc1ccccc1)C(=O)Cn1c(=O)n(-c2ccc(OC)cc2OC)c(=O)c2c(C)c(C)sc21 | -13.8 | 2.1 | -6.9 | -4.0 | -1.0 | 7.2
COc1ccc(OC)c(N2C(=O)[C@@H]3C(c4ccccc4Cl)=NO[C@@H]3C2=O)c1 | 13.9 | 59.3* | -40.3 | 2.0 | 17.5 | ·
Cc1ccc(-n2c(=O)c3c4c(sc3n3c(=S)[nH]nc23)CCC4)cc1 | -4.3 | 16.7 | -44.3 | · | 25.9 | 1.0
Cc1ccc(N2CCN(S(=O)(=O)c3ccc4c(c3)n(C)c(=O)c(=O)n4C)CC2C)cc1 (configuration not stated) | 0.9 | 15.2 | -2.1 | -7.0 | 5.0 | 11.0
O=C1OC(c2ccccc2)=C/C1=C/N1CCCCC1 | -11.1 | 13.9 | 85.7* | 0.0 | 12.7 | ·
CC12CN3CC(C)(CN(C1)C3c1ccccc1Cl)C2O (configuration not stated) | 0.8 | 87.6* | -2.6 | -2.0 | 1.4 | ·
COc1ccc2nc(NC(=O)c3ccc(-c4cccc([N+](=O)[O-])c4)o3)sc2c1 | 65.2 | 62.0* | 78.6* | 10.0 | -2.4 | ·
CNC(=S)c1cc(C(C)(C)C)c(O)c(C(C)(C)C)c1 | -4.8 | -19.7 | -21.9 | · | 6.4 | -4.0
COc1ccc(C)cc1S(=O)(=O)N1CCC(C(=O)N2CCN(C)CC2)CC1 | 23.2 | 15.6 | -11.8 | -8.0 | 6.2 | -62.5
COc1cccc(NC(=O)N(CCCN2CCOCC2)C(C)c2cc3ccccc3o2)c1 (configuration not stated) | · | 19.5 | -32.4 | -2.0 | · | ·
O=C(CSc1nc(-c2ccccc2)cc(C(F)(F)F)n1)N1CCOCC1 | 2.6 | 19.1 | 77.0* | 1.0 | -0.8 | -11.6
O=C(Nc1cccc(S(=O)(=O)NC2=NCCCCC2)c1)c1cc(-c2ccncc2)nc2ccccc12 | 2.6 | 54.5* | -6.9 | 0.0 | -0.6 | -38.6
C=CCNC(=S)NCCO | -3.6 | -16.4 | -23.5 | · | 5.4 | ·
N#Cc1cccc(NC(=O)CSc2ccc3c4c(cccc24)C(=O)c2ccccc2-3)c1 | 51.6 | 22.0 | 73.8* | -1.0 | 4.2 | ·
Nc1ccc2c(c1)-c1ccccc1S(=O)(=O)N2 | -3.9 | 52.5* | -60.8 | 2.0 | -4.5 | -6.3
O=c1c2c(nc3nc(NCc4cccc(Cl)c4)[nH]n13)CCC2 | 72.2* | -8.0 | -20.0 | -2.0 | -0.8 | 10.3
SMILES | 14-3-3 Bad PPI | Mcl1 Noxa PPI | Mcl1 Bid PPI | Bim-Mcl-1 | eIF4E 4G PPI | Pf gametocyte
O=C(NCc1ccc(OC(F)(F)F)cc1)c1cccc2c1C(=O)c1ccc(N3CCCC3)cc1S2(=O)=O | · | · | · | · | · | 38.9*
O=C(COc1ccc(Cl)cc1Cl)Nc1c(-c2cccs2)nc2ccccn12 | 51.3 | 51.8* | 23.7 | 27.0 | -12.6 | 5.2
O=C(NC1CCCC1)c1ccc2nc[nH]c2c1 | 1.1 | -48.1 | -31.4 | 2.0 | 1.2 | -10.1
Cc1cc(N2CCN(C)CC2)n2cc(-c3ccc(F)cc3)nc2n1 | 7.3 | 57.8* | -21.7 | -1.0 | -4.2 | ·
O=C(NCCc1ccccc1)c1ccc2nc(-c3ccco3)c(-c3ccco3)nc2c1 | 17.9 | 103.0* | 55.8* | 8.0 | 18.3 | ·
O=C(O)c1ccc2c(=O)n3cc(C(=O)c4ccccc4O)cc(Cl)c3nc2c1 | 1.4 | 60.4* | -93.7 | · | -3.3 | -3.2
COc1ccccc1-c1sc2cc3c(cc2c1C#Cc1ccccn1)OCO3 | · | · | · | · | · | 19.9
